Results taken from PubChem BioAssay (Tox21).
Values without a mark were called inactive. Inconclusive results are not listed. Entries that show only a call come without a potency. Calls of active or inactive are those of the source. Unless noted, calls follow the shape of the dose curve; as a rule, active = well fitted curve in the direction sought with a large enough effect in the repeat runs; inconclusive = weak or mixed curves; inactive = no such curve, though single readings can be large; an effect the other way counts as inactive or inconclusive.

What was measured:
[1] = qHTS assay to test for compound auto fluorescence at 535 nm (green) in HEK293 cells (AID 720680)
[2] = qHTS assay to test for compound auto fluorescence at 460 nm (blue) in HEK293 cell free culture (AID 720681)
Summary of the method: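 Test compounds were pinned into cell-free culture medium (DMEM with 10% FBS) and fluorescence was read directly at Ex/Em 405/460 nm. Signals were expressed as fluorescence equivalents of triamterene, with DMSO vehicle as control.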

[3] = qHTS assay to test for compound auto fluorescence at 535 nm (green) in HEK293 cell free culture (AID 720682)
Summary of the method: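 Intrinsic compound fluorescence is measured in culture medium containing 10% FBS, with excitation at 485 nm and detection at 535 nm, referenced to fluorescein.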

[4] = qHTS assay to test for compound auto fluorescence at 590 nm (red) in HEK293 cell free culture (AID 720683)
Summary of the method: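 Tox21 10K library compounds were pinned into cell-free DMEM with 10% FBS and fluorescence was read at excitation 540 nm. Activity is expressed as Rose Bengal sodium equivalency.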

[5] = qHTS assay to test for compound auto fluorescence at 590 nm (red) in HepG2 cell free culture (AID 720684)
Summary of the method: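 Readout: intrinsic compound fluorescence at 590 nm emission after 540 nm excitation, scaled to Rose Bengal sodium. Matrix was cell-free MEM with 10% FBS; DMSO vehicle wells served as control.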

[6] = qHTS assay to test for compound auto fluorescence at 460 nm (blue) in HepG2 cell free culture (AID 720685)
Summary of the method: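 Cell-free plates of MEM plus 10% FBS received 23 nL compound or DMSO vehicle; blue-channel (405/460 nm) intensity scored against triamterene as reference fluorophore.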

[7] = qHTS assay to test for compound auto fluorescence at 535 nm (green) in HepG2 cell free culture (AID 720686)
[8] = qHTS assay to test for compound auto fluorescence at 460 nm (blue) in HepG2 cells (AID 720687)
Summary of the method: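 Cells (2,000/well in MEM with 10% FBS) attached overnight at 37 C, then were exposed to compound or DMSO for 1 hr at 37 C, 5% CO2. Fluorescence read at Ex/Em 405/460 nm, expressed as triamterene-equivalent signal.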

[9] = qHTS assay to identify small molecule antagonists of the glucocorticoid receptor (GR) signaling pathway - cell viability counter screen (AID 720693); also: nearly all actives have a fitted effect of over 55% in size
[10] = qHTS assay for identifying genotoxic compounds that show differential cytotoxicity against isogenic chicken DT40 cell lines with known DNA damage response pathways - Rev3 mutant cell line (AID 743014); also: nearly all actives have a fitted effect of over 55% in size
[11] = qHTS assay for identifying genotoxic compounds that show differential cytotoxicity against isogenic chicken DT40 cell lines with known DNA damage response pathways - Rad54/Ku70 mutant cell line (AID 743015); also: nearly all actives have a fitted effect of over 60% in size
[12] = qHTS assay to identify small molecule antagonists of the androgen receptor (AR) signaling pathway - cell viability counter screen (AID 743033; also: nearly all actives have a fitted effect of over 45% in size)
[13] = qHTS assay to identify small molecule antagonists of the androgen receptor (AR) signaling pathway using the MDA cell line - cell viability counter screen (AID 743041; also: nearly all actives have a fitted effect of over 45% in size)
Summary of the method: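 qHTS viability read-out; MDA-kb2 AR-luc; R1881-stimulated; 16 h exposure at 37C, 0% CO2; CellTiter-Fluor, 30 min; fluorescence intensity.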

[14] = qHTS assay for identifying genotoxic compounds that show differential cytotoxicity against isogenic chicken DT40 cell lines with known DNA damage response pathways - wild type cell line (AID 743012); also: nearly all actives have a fitted effect of over 60% in size; also: potency is read from the fitted curve at half-maximal effect
Summary of the method: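 Luminescent ATP viability signal (CellTiter-Glo, 30 min RT) recorded after wild type DT40 cells were incubated with compounds for 40 h at 37 C/5% CO2.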

[15] = target: Androgen receptor (Homo sapiens) (UniProt P10275); assay: qHTS assay to identify small molecule antagonists of the androgen receptor (AR) signaling pathway (AID 743035; active = well fitted inhibition curve with a large enough effect in the signal ratio in the repeat runs, not every such curve was filed as active; the % refers to the signal ratio)
Sequence of Androgen receptor (Homo sapiens) (P10275 whole entry, looked up): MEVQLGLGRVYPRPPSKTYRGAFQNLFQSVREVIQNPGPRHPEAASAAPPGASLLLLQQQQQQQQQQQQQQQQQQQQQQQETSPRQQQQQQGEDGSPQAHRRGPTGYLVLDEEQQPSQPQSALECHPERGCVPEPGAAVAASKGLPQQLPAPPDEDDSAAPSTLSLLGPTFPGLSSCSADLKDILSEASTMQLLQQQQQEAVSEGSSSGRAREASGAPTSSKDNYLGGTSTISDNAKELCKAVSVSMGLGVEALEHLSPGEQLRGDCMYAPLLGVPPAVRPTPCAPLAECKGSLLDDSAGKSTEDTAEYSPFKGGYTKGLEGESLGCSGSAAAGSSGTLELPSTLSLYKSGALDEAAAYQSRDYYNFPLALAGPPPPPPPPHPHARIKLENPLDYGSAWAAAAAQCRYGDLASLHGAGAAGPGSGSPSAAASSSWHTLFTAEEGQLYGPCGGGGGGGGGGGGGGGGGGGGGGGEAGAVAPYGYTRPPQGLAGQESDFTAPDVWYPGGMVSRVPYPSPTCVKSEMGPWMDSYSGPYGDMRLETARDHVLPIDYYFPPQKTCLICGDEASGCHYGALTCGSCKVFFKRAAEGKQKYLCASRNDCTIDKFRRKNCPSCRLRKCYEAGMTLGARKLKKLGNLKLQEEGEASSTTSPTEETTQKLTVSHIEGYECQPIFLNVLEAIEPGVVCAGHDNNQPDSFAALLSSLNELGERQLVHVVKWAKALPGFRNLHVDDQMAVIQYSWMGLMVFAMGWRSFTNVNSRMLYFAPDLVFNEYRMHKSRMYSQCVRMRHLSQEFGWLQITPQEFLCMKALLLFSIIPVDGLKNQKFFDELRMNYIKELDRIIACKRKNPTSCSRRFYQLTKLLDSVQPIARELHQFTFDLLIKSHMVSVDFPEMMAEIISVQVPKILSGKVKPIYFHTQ
Summary of the method: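 Quantitative HTS of the Tox21 10K library used HEK293 AR-UAS-bla cells stimulated with R1881 alongside compound for 16 h at 37C, followed by beta-lactamase FRET detection (LiveBLAzer B/G, 2 h, RT).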

[16] = target: Androgen receptor (Homo sapiens) (UniProt P10275); assay: qHTS assay to identify small molecule agonists of the androgen receptor (AR) signaling pathway using the MDA cell line (AID 743040; also: nearly all actives have a fitted effect of over 20% in size)
Summary of the method: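 Agonist activity is measured as luciferase luminescence in human MDA-kb2 cells whose MMTV reporter responds to both AR and GR. Compounds in DMSO incubate 16 h at 37C, 0% CO2, and ONE-Glo is read after 30 min.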

[17] = target: Androgen receptor (Homo sapiens) (UniProt P10275); assay: qHTS assay to identify small molecule antagonists of the androgen receptor (AR) signaling pathway using the MDA cell line (AID 743042; also: nearly all actives have a fitted effect of over 55% in size)
Summary of the method: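 MDA-kb2 cells (human breast carcinoma, stably carrying an MMTV-luciferase reporter responsive to AR and GR) were plated at 3,000 cells/well and preincubated 5 hr at 37C, then given compound plus R1881 agonist for 16 h. ONE-Glo luminescence was read.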

[18] = qHTS assay to identify small molecule antagonists of the thyroid receptor (TR) signaling pathway - cell viability counter screen (AID 743064); also: nearly all actives have a fitted effect of over 50% in size
Summary of the method: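 Same-well viability check: GH3.TRE-Luc cells stimulated with 1 nM T3 alongside test compound for 23.5 h, followed by CellTiter-Fluor fluorescence.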

[19] = target: Glucocorticoid receptor (Homo sapiens) (UniProt P04150); assay: qHTS assay to identify small molecule agonists of the glucocorticoid receptor (GR) signaling pathway (AID 720691; active = well fitted activation curve with a large enough effect in the signal ratio in the repeat runs, not every such curve was filed as active; the % refers to the signal ratio)
Sequence of Glucocorticoid receptor (Homo sapiens) (P04150 whole entry, looked up): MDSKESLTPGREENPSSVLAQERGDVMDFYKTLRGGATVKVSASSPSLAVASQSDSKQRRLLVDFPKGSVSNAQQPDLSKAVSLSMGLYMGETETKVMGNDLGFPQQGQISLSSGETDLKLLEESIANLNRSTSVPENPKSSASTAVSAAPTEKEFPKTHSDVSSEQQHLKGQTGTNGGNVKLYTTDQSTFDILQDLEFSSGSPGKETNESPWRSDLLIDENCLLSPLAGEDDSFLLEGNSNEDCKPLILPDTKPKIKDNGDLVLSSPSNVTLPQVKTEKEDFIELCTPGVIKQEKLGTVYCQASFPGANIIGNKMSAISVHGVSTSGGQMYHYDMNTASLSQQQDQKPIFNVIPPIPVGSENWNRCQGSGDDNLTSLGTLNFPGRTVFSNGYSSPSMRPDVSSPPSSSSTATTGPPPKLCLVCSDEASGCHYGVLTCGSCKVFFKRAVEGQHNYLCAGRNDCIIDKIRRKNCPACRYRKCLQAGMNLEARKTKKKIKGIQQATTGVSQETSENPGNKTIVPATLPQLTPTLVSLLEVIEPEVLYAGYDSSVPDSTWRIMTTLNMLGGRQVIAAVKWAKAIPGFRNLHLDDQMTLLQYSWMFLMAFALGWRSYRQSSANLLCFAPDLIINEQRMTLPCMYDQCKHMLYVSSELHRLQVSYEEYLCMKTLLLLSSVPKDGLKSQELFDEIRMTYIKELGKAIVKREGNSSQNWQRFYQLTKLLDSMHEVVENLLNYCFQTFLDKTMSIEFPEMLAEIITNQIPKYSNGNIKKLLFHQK
Summary of the method: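 Cells: GR-bla HeLa, endogenous GR with stably integrated GRE-beta-lactamase reporter. Treatment 18 h, 37 C, compounds delivered in DMSO. Detection via LiveBLAzer B/G FRET substrate, 2 h RT, fluorescence intensity.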

[20] = target: Glucocorticoid receptor (Homo sapiens) (UniProt P04150); assay: qHTS assay to identify small molecule antagonists of the glucocorticoid receptor (GR) signaling pathway (AID 720692; active = well fitted inhibition curve with a large enough effect in the signal ratio in the repeat runs, not every such curve was filed as active; the % refers to the signal ratio)
Summary of the method: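 Quantitative HTS in antagonist format: HeLa cells expressing endogenous GR and a stably integrated GRE-bla reporter, stimulated with 5 nM dexamethasone (final) alongside test compounds for 18 h.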

c1ccc(CCc2ccccc2)cc1
outcome [1]: inactive | outcome [2]: inactive | outcome [3]: inactive | outcome [4]: inactive | outcome [5]: inactive | outcome [6]: inactive | outcome [7]: inactive | outcome [8]: inactive | outcome [9]: inactive | Potency [10]: inactive | Potency [11]: inactive | outcome [12]: inactive | Potency [13]: inactive

CC(C)(N)C#N
outcome [1]: inactive | outcome [2]: inactive | outcome [3]: inactive | outcome [4]: inactive | outcome [5]: inactive | outcome [6]: inactive | outcome [7]: inactive | outcome [8]: inactive | outcome [9]: inactive | Potency [14]: inactive | Potency [10]: inactive | Potency [11]: inactive | outcome [12]: inactive | Potency [13]: inactive

CCN[C@@H]1C[C@H](N)[C@@H](OC2OC(CN)=CCC2N)[C@H](O)[C@H]1O[C@H]1OC[C@](C)(O)[C@H](NC)[C@H]1O (stereo partly drawn)
outcome [1]: inactive | outcome [2]: inactive | outcome [3]: inactive | outcome [4]: inactive | outcome [5]: inactive | outcome [6]: inactive | outcome [7]: inactive | outcome [8]: inactive | outcome [9]: inactive | Potency [14]: inactive | Potency [11]: inactive | outcome [12]: inactive | Potency [13]: inactive

O=S(=O)(O)c1cccc(S(=O)(=O)O)c1
outcome [1]: inactive | outcome [2]: inactive | outcome [3]: inactive | outcome [4]: inactive | outcome [5]: inactive | outcome [6]: inactive | outcome [7]: inactive | outcome [8]: inactive | outcome [9]: inactive | Potency [14]: inactive | Potency [11]: inactive | outcome [12]: inactive | Potency [15]: inactive | Potency [16]: inactive | outcome [17]: inactive | Potency [18]: inactive

CC(CO)(CO)[N+](=O)[O-]
outcome [1]: inactive | outcome [2]: inactive | outcome [3]: inactive | outcome [4]: inactive | outcome [5]: inactive | outcome [6]: inactive | outcome [7]: inactive | outcome [8]: inactive | outcome [9]: inactive | Potency [14]: inactive | Potency [11]: inactive | outcome [12]: inactive | Potency [13]: inactive | Potency [18]: inactive

CCOCC(C)O (stereo not drawn)
outcome [1]: inactive | outcome [2]: inactive | outcome [3]: inactive | outcome [4]: inactive | outcome [5]: inactive | outcome [7]: inactive | outcome [8]: inactive | Potency [19]: inactive | Potency [20]: inactive | outcome [9]: inactive | Potency [14]: inactive | Potency [11]: inactive | outcome [12]: inactive | Potency [13]: inactive

CC(C)CCCO
outcome [1]: inactive | outcome [2]: inactive | outcome [3]: inactive | outcome [4]: inactive | outcome [5]: inactive | outcome [7]: inactive | outcome [8]: inactive | Potency [19]: inactive | Potency [20]: inactive | outcome [9]: inactive | Potency [14]: inactive | Potency [10]: inactive | Potency [11]: inactive | outcome [12]: inactive | Potency [13]: inactive | Potency [18]: inactive

O=C(O)Cc1csc(-c2ccc(Cl)cc2)n1
outcome [1]: inactive | outcome [2]: inactive | outcome [3]: inactive | outcome [4]: inactive | outcome [5]: inactive | outcome [6]: inactive | outcome [7]: inactive | outcome [8]: inactive | outcome [9]: inactive | Potency [14]: inactive | Potency [10]: inactive | Potency [11]: inactive | Potency [15]: inactive | Potency [16]: inactive | Potency [13]: inactive | outcome [17]: inactive

O=C(O)CC(C(=O)O)S(=O)(=O)O (stereo not drawn)
outcome [1]: inactive | outcome [2]: inactive | outcome [3]: inactive | outcome [4]: inactive | outcome [5]: inactive | outcome [7]: inactive | outcome [8]: inactive | Potency [19]: inactive | Potency [20]: inactive | outcome [9]: inactive | Potency [14]: 68.6 µM (active) | outcome [12]: inactive | Potency [13]: inactive | Potency [18]: inactive

CCCCN(CCC(=O)OCC)C(C)=O
outcome [1]: inactive | outcome [2]: inactive | outcome [3]: inactive | outcome [4]: inactive | outcome [5]: inactive | outcome [7]: inactive | outcome [8]: inactive | Potency [19]: inactive | Potency [20]: inactive | outcome [9]: inactive | Potency [14]: inactive | Potency [11]: inactive | outcome [12]: inactive | Potency [13]: inactive | Potency [18]: inactive

C=CC(C)(CCC=C(C)C)OC(=O)CC (stereo not drawn)
outcome [1]: inactive | outcome [2]: inactive | outcome [3]: inactive | outcome [4]: inactive | outcome [5]: inactive | outcome [7]: inactive | outcome [8]: inactive | Potency [19]: inactive | Potency [20]: inactive | outcome [9]: inactive | Potency [14]: inactive | Potency [11]: inactive | outcome [12]: inactive

Cc1ncc([C@@H](CCCCCCc2ccc3c(n2)NCCC3)CC(=O)O)cn1
outcome [1]: inactive | outcome [2]: inactive | outcome [3]: inactive | outcome [4]: inactive | outcome [5]: inactive | outcome [6]: inactive | outcome [7]: inactive | outcome [8]: inactive | outcome [9]: inactive | Potency [14]: inactive | Potency [11]: inactive | outcome [12]: inactive | Potency [13]: inactive | Potency [18]: inactive

Cc1ccccc1N=C(N)N=C(N)N
outcome [1]: inactive | outcome [2]: inactive | outcome [3]: inactive | outcome [4]: inactive | outcome [5]: inactive | outcome [6]: inactive | outcome [7]: inactive | outcome [8]: inactive | outcome [9]: inactive | Potency [10]: inactive | Potency [11]: inactive | outcome [12]: inactive | Potency [13]: inactive

Clc1cc(Cl)c(Cl)nc1Cl
outcome [1]: inactive | outcome [2]: inactive | outcome [3]: inactive | outcome [4]: inactive | outcome [5]: inactive | outcome [6]: inactive | outcome [7]: inactive | outcome [8]: inactive | outcome [9]: inactive | Potency [14]: inactive | Potency [10]: inactive | Potency [11]: inactive | outcome [12]: inactive | Potency [13]: inactive

CCN(CC#N)c1cccc(C)c1
outcome [1]: inactive | outcome [2]: inactive | outcome [3]: inactive | outcome [4]: inactive | outcome [5]: inactive | outcome [6]: inactive | outcome [7]: inactive | outcome [8]: inactive | outcome [9]: inactive | Potency [14]: inactive | Potency [10]: inactive | Potency [11]: inactive | Potency [13]: inactive | Potency [18]: inactive
